Screens from PubChem BioAssay.
UGM FP inh: Mtb UDP-galactopyranose mutase inhibition; AID 504406; purified UGM, fluorescence polarization probe displacement; inhibition, % at 10 µM; P9WIQ1; 320,000 tested, 0.06% active; in the data active = inhibition above about 10%, passing the limit was not always enough; inconclusive = no clear call, values can overlap the other calls
FBA Mtb inh: Mtb fructose-bisphosphate aldolase inhibition. P9WQA3. purified M. tuberculosis FBA, fluorescence read-out. inhibition, % at 1 µM. 360,000 tested, 2.3% active. AID 588726; in the data active = inhibition above about 27%;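 also: 0% = vehicle and 100% = reference inhibitor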
Target sequence (P9WQA3 whole entry, looked up): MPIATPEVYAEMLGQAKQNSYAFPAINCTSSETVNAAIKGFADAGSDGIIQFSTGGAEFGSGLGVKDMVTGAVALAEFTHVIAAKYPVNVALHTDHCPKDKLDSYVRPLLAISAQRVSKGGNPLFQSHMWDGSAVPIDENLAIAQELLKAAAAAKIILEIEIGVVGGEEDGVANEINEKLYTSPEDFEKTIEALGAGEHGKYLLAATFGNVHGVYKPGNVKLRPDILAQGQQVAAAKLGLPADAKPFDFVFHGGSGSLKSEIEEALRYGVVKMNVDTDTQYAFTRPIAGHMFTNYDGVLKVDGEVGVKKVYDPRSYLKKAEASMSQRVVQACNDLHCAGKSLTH
SSB-PriA inh: inhibitors of Klebsiella pneumoniae PriA binding to SSB C-terminal tail | AlphaScreen SSBct-PriA binding, biotinylated peptide | inhibition, % at 33 µM | 430,000 tested, 0.6% active | AID 1272365; in the data active = inhibition mostly above about 37%, no sharp cut-off; inactive = mostly below about 20%;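 also: plate controls were negative control peptide for no effect and reference peptide for full effect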
Rv3671c inh: inhibits the M. tuberculosis serine protease Rv3671c; P9WHR9; inhibition, % at 5.96 µM; 320,000 tested, 0.048% active; in the data active = inhibition above about 38%;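 also: extracellular domain of Rv3671c used as enzyme; 0% = enzyme with DMSO and 100% = no enzyme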
Target sequence (P9WHR9 whole entry, looked up, the tested form may be a part): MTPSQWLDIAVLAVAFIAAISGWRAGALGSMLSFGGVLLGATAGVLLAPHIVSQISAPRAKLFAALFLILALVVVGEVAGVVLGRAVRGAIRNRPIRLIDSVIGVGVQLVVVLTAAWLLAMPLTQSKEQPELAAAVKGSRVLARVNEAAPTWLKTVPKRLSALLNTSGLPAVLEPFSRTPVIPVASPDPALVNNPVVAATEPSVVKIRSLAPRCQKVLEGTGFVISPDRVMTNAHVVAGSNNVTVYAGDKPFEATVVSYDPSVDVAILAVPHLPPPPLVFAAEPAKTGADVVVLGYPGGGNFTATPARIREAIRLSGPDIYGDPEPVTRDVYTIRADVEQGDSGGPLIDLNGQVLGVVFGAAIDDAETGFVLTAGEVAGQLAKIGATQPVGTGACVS
Mtb bLac sens: beta-lactam sensitization of Mtb H37Rv | M. tuberculosis H37Rv growth with meropenem, percent inhibition | inhibition, % at 25 µM | 330,000 tested, 0.27% active; call rule not given here;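 also: growth measured after seven days incubation then overnight dye step; 0% = bacteria only wells and 100% = bacteria with antibiotic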
GDH-TPI counter: counter-screen for M. tuberculosis FBA inhibitors: GDH-TPI coupled enzymes. GDH-TPI coupled enzyme counterscreen, NADH absorbance. 360,000 tested, 1.2% active. inhibition, % at 4.8 µM; in the data active = inhibition above about 30%;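 also: 0% = DMSO wells and 100% = wells lacking the enzyme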
Active calls of the source: *; i = inactive; ? = inconclusive; . = no result shown; + = active, no number; ! = repeats disagree. An excerpt weighted towards active compounds, which were near 3.2% of everything screened.

SMILES	UGM FP inh	FBA Mtb inh	SSB-PriA inh	Rv3671c inh	Mtb bLac sens	GDH-TPI counter
CCOC(=O)N1CCN(S(=O)(=O)c2ccc(C(=O)N(CCN(CC)CC)c3nc4c(F)cccc4s3)cc2)CC1	.	.	14.0	.	.	.
CCOC(=O)N1CCC(Nc2c(-c3ccc(C)cc3)c(=O)c2=O)CC1	-1.2	-2.6	-4.2	-1.2	-6.0	36.3*
COc1ccc(/C=C/C(=O)c2ccc(OC)cc2OC)cc1	0.4	4.6	-0.5	1.2	68.0	38.2*
Cc1nc(C)c(C(=O)Nc2nc3c(s2)C(=O)NCCC3)s1	.	.	-12.0	.	.	.
NC(=NOC(=O)c1ccco1)c1ccc(Cl)cc1	.	.	-22.6	.	.	.
COc1ccc(C(=O)n2cnnc2N)cc1	-0.4	2.6	-13.9	1.6	-7.0	0.0
CSc1nccc(-c2nn(-c3ccc(C)cc3)ccc2=O)n1	0.4	-6.6	77.3*	3.7	0.1	10.8
Cc1cccc(NC(=O)NCc2ccc3c(c2)cc(C)n3C)c1	3.0	-3.4	45.9*	-7.5	6.3	7.5
Cc1cccc(-c2csc3c(=O)n(Cc4ccc(N5CCCC5=O)cc4)cnc23)c1	.	.	7.0	.	.	.
Cn1c(SCC(=O)c2ccc(O)cc2O)nnc1-c1ccccc1	-1.9	0.0	-19.2	-0.6	-1.9	34.2*
Cc1nn(C)c(C)c1/C=C(\C#N)S(=O)(=O)c1ccc(F)cc1	.	2.0	.	.	.	32.7*
O=C(NCc1ccc(OC(F)(F)F)cc1)c1cccc2c1C(=O)c1ccc(N3CCCCC3)cc1S2(=O)=O	19.9*	-1.0	-2.9	-9.0	7.3	7.0
O=C(c1ccccc1F)N1CCN(c2ccc(-c3ccccn3)nn2)CC1	.	.	108.0*	.	.	.
CC1=C(C(N)=O)C(c2cccnc2)n2nc(-c3cccc(Cl)c3)nc2N1 (centres undefined)	-0.2	-3.5	-2.0	-0.8	5.4	-1.2
COc1ccc(-c2cc(C(=O)N3CCOCC3)c3cc(C)ccc3n2)cc1	4.7	157.3*	-13.8	-6.0	78.8	14.5
O=c1c2ccccc2nc2c3ccccc3c(NCc3cccnc3)nn12	-1.5	2.2	3.3	4.4	-4.5	3.1
CCOc1cc(/C=C2\CCCc3c2nc2ccccc2c3C(=O)O)ccc1OC	44.4*	-2.2	-16.8	-14.1	1.5	8.4
O=S(=O)(Nc1cccc(C(F)(F)F)c1)c1c(Cl)cccc1Cl	.	.	-13.0	.	.	.
Cc1ccc(S(=O)(=O)Nc2cccc(C(=O)Nc3nnc(-c4ccc5c(c4)OCCO5)o3)c2)cc1	.	.	30.0	.	.	.
Oc1cccc2ccc[n+](CC(O)Cn3c4ccccc4c4ccccc43)c12 (centres undefined)	-1.2	-0.5	73.4*	5.1	7.7	7.2
CCSc1ccc2c(c1)N(CCCN1CCN(C)CC1)c1ccccc1S2	-3.1	2.6	43.0*	5.4	100.3	-0.5
N#CC1=C(N)Oc2cc3ccccc3cc2C1c1cccnc1 (centres undefined)	1.9	9.0	7.5	-0.6	11.6	6.1
Cc1ccc2nc3c(cc(C(=O)NCc4ccco4)n3C)c(=O)n2c1	.	.	-3.0	.	.	.
O=C(Nc1ccc(-c2nnc(-c3ccccc3)o2)cc1)C(F)(F)F	-1.0	0.9	4.2	-5.5	28.0	6.9
COc1ccc2[nH]c3c(NCCCN4CCCC4=O)ncnc3c2c1	-2.4	152.0*	-10.5	5.5	-8.2	18.2
SMILES	UGM FP inh	FBA Mtb inh	SSB-PriA inh	Rv3671c inh	Mtb bLac sens	GDH-TPI counter
COc1cc(NC(=O)c2cnccn2)ncn1	.	.	-9.0	.	.	.
CCOC(=O)C(/C=C(\C#N)C(=O)OCC)=C(N)N1CCN(c2ccc(Cl)cc2)CC1	.	.	5.2	.	.	.
COc1cc2cnc(C3=CCCCC3)cc2cc1OC	-0.7	10.6	-20.7	1.4	53.3	7.6
O=C(c1cc(=O)[nH]c2ccccc12)N1CCN(c2ccc([N+](=O)[O-])cc2)CC1	1.7	-6.7	-6.0	-0.9	-6.5	35.1*
CCOC(=O)c1cc(=O)n(Cc2ccccc2C)c2ccccc12	-0.5	2.2	-36.3	1.9	58.3	-3.7
COc1cc(/C=N/NC(=O)c2cc3c(ccc4ccccc43)o2)cc(OC)c1O	-2.1	5.2	.	9.0	5.1	49.0*
CCOC(=O)c1cc2c(nc1N)CC(C)(C)OC2	-4.4	163.7*	-4.6	5.0	-5.4	20.0
C=CCn1c(=N)c(C(=O)OCC)cc2c(=O)n3cccc(C)c3nc21	-0.4	.	.	1.1	3.2	.
Cc1nc(/C=[N+](\[O-])C(C)(C)/C=N/O)n(O)c1C	-1.1	-2.2	.	-2.0	6.8	30.9*
CCc1ccc(S(=O)(=O)Nc2ccc3c(c2)N(C)C(=O)C(C)(C)CO3)s1	.	.	-2.0	.	.	.
COC(=O)c1c(-c2ccc(S(C)(=O)=O)cc2)sc2cc(OC)ccc12	-2.1	189.9*	2.2	-6.3	2.8	12.9
COc1cccc(C=Nn2cnc3ccccc32)c1OC	.	.	-2.7	.	.	.
Cc1c(N=Cc2nc3ccccc3n2C)c(=O)n(-c2ccccc2)n1C	-1.0	0.1	-9.4	4.9	-2.1	43.4*
O=C(Nc1ccc(C(=O)O)cc1)/C(=C\C=C\c1ccccc1)NC(=O)c1ccccc1Cl	-1.0	-4.4	0.0	-11.9	10.5	55.6*
O=[N+]([O-])c1ccccc1Nc1c2ccccc2nc2ccccc12	-1.0	4.7	2.4	6.7	4.4	5.0
O=C(Cc1ccsc1)Nc1cnc2ccnn2c1	.	.	-11.0	.	.	.
O=C1C(=O)N(CCN2CCOCC2)C(c2ccc(Cl)c(Cl)c2)C1=C(O)c1ccc2c(c1)OCO2 (centres undefined)	.	.	-6.2	.	.	.
CCN1CCN(C(=O)c2cc(-c3ccc(Cl)s3)nc3ccccc23)CC1	.	118.2*	-5.5	.	.	21.0
COc1cc(C(=O)Nc2cccc(-c3cn4cccnc4n3)c2)cc(OC)c1OC	-2.4	+	-9.4	-13.5	.	7.9
Cc1cc(C(=O)NCc2cccnc2-c2ccsc2)n(C)n1	.	.	5.0	.	.	.
O=C(NN=Cc1ccco1)c1cccc(NC(=O)c2cccc(Cl)c2)c1	.	.	5.7	.	.	.
C=C(C)CN(CC)c1nc(N)c2c(N)nc3c(c2c1C#N)CC(=O)N3C12CC3CC(CC(C3)C1)C2	0.6	-5.3	6.6	-20.0	5.6	5.0
O=C(c1cccs1)c1no[n+]([O-])c1C(=O)c1cccs1	11.4*	-2.2	4.0	0.7	6.2	2.3
Cc1ccc(C(=O)N/N=C/C=C/c2ccccc2)o1	-1.2	6.0	.	0.2	2.1	52.0*
CC(CC(=O)c1ccccc1)=NCCCN=C(C)CC(=O)c1ccccc1	.	-1.7	.	.	.	60.2*
SMILES	UGM FP inh	FBA Mtb inh	SSB-PriA inh	Rv3671c inh	Mtb bLac sens	GDH-TPI counter
COc1ccc(C2=NCCn3cccc32)c(OC)c1	0.6	-1.3	-5.5	-6.1	6.0	49.4*
CC(C)Cc1nnc(NC(=O)c2ccc(Br)o2)s1	.	.	-16.0	.	.	.
Cc1cccc(C(=O)Nc2nc(-c3ccccn3)cs2)c1C	.	.	73.2*	.	.	.
O=C(NCCc1ccc(N2CCCC2)cc1)C(=O)Nc1ccc2c(c1)OCO2	.	.	-18.0	.	.	.
CC(C)C(=O)Nc1ccc2nn(-c3ccc(F)cc3)nc2c1	-1.7	91.5*	-12.1	-4.8	-1.6	9.6
COc1cc(-c2cc(=O)c3c(O)cc(O)cc3o2)cc(OC)c1OC	.	-7.3	.	.	.	9.0
CCOc1ccc(/C=N/N(C)c2ccccc2)cc1OC	-0.4	-0.5	.	4.7	92.1	32.8*
COC(=O)/C(=C\c1ccc2c(c1)c1ccccc1n2C)NC(=O)c1ccccc1	1.5	0.3	0.2	-19.5	7.5	21.0
CN1CCN(CCCN2c3ccccc3Sc3ccc(Cl)cc32)CC1	4.4	0.4	36.5	6.9	100.3	-10.1
CC(=O)CSc1nc2cc3c(cc2cc1C#N)OCCO3	-1.3	3.4	7.4	7.7	4.9	32.9*
